# RORgamma inh: qHTS for inhibitors of ROR gamma transcriptional activity; Nuclear receptor ROR-gamma (Mus musculus), P51450; Drosophila S2 Gal4-RORgamma UAS-luciferase reporter, 20 h; Potency, µM (doses to about 53.6 µM), actives largely listed as inhibitors; 310,000 compounds, 5.4% hits; AID 2551, 2010; also: nearly all actives have a fitted effect of over 60% in size
# Target sequence (P51450 whole entry, looked up, the tested form may be a part): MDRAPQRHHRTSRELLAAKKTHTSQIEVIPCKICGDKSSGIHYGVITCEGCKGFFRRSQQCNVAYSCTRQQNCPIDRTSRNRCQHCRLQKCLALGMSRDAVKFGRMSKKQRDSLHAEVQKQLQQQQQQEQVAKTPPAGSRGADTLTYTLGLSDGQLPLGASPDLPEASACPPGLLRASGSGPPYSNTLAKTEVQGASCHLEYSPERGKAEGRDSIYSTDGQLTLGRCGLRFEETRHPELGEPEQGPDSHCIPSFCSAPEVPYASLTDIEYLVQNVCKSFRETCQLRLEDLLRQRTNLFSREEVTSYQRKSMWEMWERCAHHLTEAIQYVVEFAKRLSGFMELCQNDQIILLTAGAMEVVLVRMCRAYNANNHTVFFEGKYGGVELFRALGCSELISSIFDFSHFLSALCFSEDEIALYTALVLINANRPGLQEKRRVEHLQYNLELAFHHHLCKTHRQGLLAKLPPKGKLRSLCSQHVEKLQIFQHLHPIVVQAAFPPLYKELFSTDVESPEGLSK
#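 Using a luciferase readout, inhibitors were identified by reduced reporter activity in Drosophila cells coexpressing a copper-inducible Gal4–ROR gamma fusion and UAS-driven Photinus luciferase, incubated 20 hr after 700 uM copper sulfate.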
# Sfp PPTase inh: qHTS Assay for Inhibitors of Bacillus subtilis Sfp phosphopantetheinyl transferase (PPTase) | 310,000 compounds, 3.5% hits | Biochemical Sfp PPTase activity, qHTS | AID 1490, 2009 | Potency, µM, most hits filed as inhibitors;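 also: the enzyme is Sfp with the accession as filed and its product quenches rhodamine fluorescence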
#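 After 15 min at room temperature with compound, 15 nM Sfp received 5 uM rhodamine-CoA plus 12.5 uM BHQ-2-ybbR (50 mM Hepes pH 7.6, 10 mM MgCl2). Rate came from the fluorescence difference over 30 min, ex 525/em 598 nm.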
# Gal4-VP16 FLuc: VP16 counterscreen qHTS for inhibitors of ROR gamma transcriptional activity; Drosophila S2 Gal4-VP16 UAS-luciferase, luminescence, 20 h; Potency, µM (titrated, usually from 53.6 µM), hits mostly inhibitors; 310,000 compounds, 3.5% hits;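 also: Gal4-VP16 expression switched on by copper sulfate through the metallothionein promoter; nearly all actives have a fitted effect of over 50% in size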
# ALDH1A1 block: qHTS Assay for Inhibitors of Aldehyde Dehydrogenase 1 (ALDH1A1); Aldehyde dehydrogenase 1A1 (Homo sapiens), P00352; Purified ALDH1A1, NADH fluorescence, propionaldehyde substrate; Potency, µM (highest dose often 75.3 µM), usual class: inhibitors; 220,000 compounds, 7.3% hits; AID 1030, 2008; active = well fitted inhibition curve with a large enough effect, not every such curve was filed as active; inconclusive = small, poorly fitted or top-dose-only effect, or another doubt; inactive = no such curve, though single readings can be large or run the other way
# PLK1 PBD block: qHTS for Inhibitors of PLK1-PDB (polo-like kinase 1 - polo-box domain): Primary Screen; Potency, µM, usual class: inhibitors; 360,000 compounds, 2.8% hits; Serine/threonine-protein kinase PLK1 (Homo sapiens), P53350; Plk1 PBD binding of FITC phosphopeptide, fluorescence polarization; also: series mostly up to about 57 µM; nearly all actives have a fitted effect of over 65% in size
# A number is an active result; . = inactive; ? = inconclusive; / = no result given; [ ] = another dose, or the depositor's remark. Only some compounds are listed: those with a hit (about 12% of all), similar ones and a draw of the others. Unless noted, calls follow the shape of the dose curve; as a rule, active = well fitted curve in the direction sought with a large enough effect; inconclusive = small, poorly fitted or top-dose-only effect, or another doubt; inactive = no such curve, though single readings can be large; an effect the other way counts as inactive or inconclusive.
SMILES,RORgamma inh,Sfp PPTase inh,Gal4-VP16 FLuc,ALDH1A1 block,PLK1 PBD block
CCOc1cc(C)c(Cl)cc1S(=O)(=O)NCc1ccco1,.,.,.,.,.
CC(=O)c1cccc(NC(=O)CC2S/C(=N/N=C/c3ccccc3)NC2=O)c1 (stereo not drawn),.,.,.[10 µM],.,.
CCCS(=O)(=O)NC(=O)C1(C)CCN(C(=O)c2ccc(C(F)(F)F)nc2C)C1 (stereo not drawn),/,/,/,/,.
COc1ccc(CC(=O)NNC(=O)c2cnccn2)cc1,.,56µM,.,.,.
CC(=O)C1=C(C)NC(SCC(=O)c2ccccc2)=C(C#N)C1c1ccco1 (stereo not drawn),.,56µM,?,20µM,/
NCC1CCC(N)C(O[C@@H]2C(O)[C@H](O[C@H]3OC(CO)C(O)C(N)C3O)[C@@H](N)C[C@H]2N)O1 (stereo partly drawn),.,.,.,.,/
COc1ccc(Br)cc1C(=O)Nc1ccccc1N1CCN(C(=O)c2ccccc2)CC1,.,.,.,?,23.8µM
O=C1NC(=S)S/C1=C\c1cc(Cl)ccc1Cl,/,/,/,/,21µM
COC(=O)c1ccc2nc(-c3ccc(Cl)cc3)c(Cc3ccsc3)n2c1,/,/,/,/,.
CC=O,.,/,.,.,/
FC(F)(F)c1cnc(C(c2ccccn2)c2ncn[nH]2)c(Cl)c1 (stereo not drawn),11µM,.,.,.,.
C[C@H](NC(=O)c1ccccc1)C(=O)OCC(=O)Nc1ccc(Cl)cn1,/,/,/,/,.
Nc1nc(SCc2ccc(Cl)cc2Cl)nc2nc3c(cc12)CCCC3,?,.,?,.,.
O=C(CSc1nnnn1-c1ccccc1)N1CCCc2ccccc21,.,.,.,7.9µM,.
O=C(OCc1ccccc1)c1ccc(NCc2cc(O)ccc2O)cc1,/,/,/,/,.
Cn1c(=N)n(CC(=O)c2ccccc2)c2ccccc21,8.91µM,.,11.2µM,/,.
CSc1cccc(NC(=S)N(CCCN2CCCC2)Cc2cccn2Cc2ccc(Cl)cc2)c1,13µM,79µM,.,?,.
O=[N+]([O-])c1ccc(Nc2cccc3c2[nH]c2c(-c4ccccc4)nccc23)c([N+](=O)[O-])c1,/,/,/,/,.
Cc1cc(NS(=O)(=O)c2ccc(Nc3nc(-c4ccc(O)cc4)cs3)cc2)no1,.,.,.,?,?
Cc1ccc(-c2cc(NC(=O)CSc3n[nH]c(N)n3)n(-c3ccccc3)n2)cc1,.,.,.,.,.
O=[N+]([O-])c1ccc(N2CCN(c3ccc(F)cc3)CC2)cc1,.,.,.,/,.
Cn1c(=O)c2[nH]c(N=NNc3ccccc3F)nc2n(C)c1=O,.,25µM,.,/,.
CSCC[C@H](NC(=O)c1cccs1)c1nnc2ccccn12,.,.,.,/,.
Cc1ccccc1NC(=O)/C(=C/c1ccco1)c1ccccc1,.,56µM,.,.,.
O=C(Nc1ccccn1)c1ccc2ccccc2c1O,?,.,12.6µM,/,?
SMILES,RORgamma inh,Sfp PPTase inh,Gal4-VP16 FLuc,ALDH1A1 block,PLK1 PBD block
O=C1/C(=C/c2ccc(N3CCOCC3)o2)SC(=Nc2ccccc2)N1CCc1c[nH]c2ccccc12,3.2µM,2.8µM,5µM,?,.
O=C(Nc1cccc(S(=O)(=O)N2CCCCCC2)c1)c1cc(=O)c2ccccc2o1,.,.,.,11µM,.
CC(C)c1cc(/C=C(\C#N)C(=O)NCCCc2ccccc2)cc(C(C)C)c1O,/,.,/,.,/
CC1(c2ccc(OC(F)F)cc2)NC(=O)N(/N=C/c2c(O)ccc3ccccc23)C1=O (stereo not drawn),?,.,14µM,.,.
Cc1cc(Cl)ccc1OCC(=O)Nc1ccccc1N1CCOCC1,?,.,.,.,.
O=C(Nc1ccccc1C(=O)N/N=C/c1ccncc1)c1ccccc1,8.9µM,.,?,.,.
O=C(NCc1ccc2c(c1)OCO2)c1cccc2c1C(=O)N(C1CCCCC1)C2,.,.,.,.,.
CN(C)S(=O)(=O)c1cccc(COC(=O)CN2C(=O)NC3(CCCC3)C2=O)c1,.,.,.,/,.
CCCC(c1nnnn1CCOC)N1CCN(c2nc3ccccc3s2)CC1 (stereo not drawn),.,?,.,.,5.32µM
COc1ccc(-c2cc(-c3ccco3)[nH]c(=O)c2C#N)cc1OC,.,22µM,.,?,?
CC(=O)c1ccc(N2CCN(c3ccc(S(=O)(=O)NCCN(C)C)cc3[N+](=O)[O-])CC2)cc1,?,.,?,/,.
Cc1cccc(-n2c(O)c(C=Nc3ccccc3-c3n[nH]c(=S)[nH]c3=O)c3ccccc3c2=O)n1,?,.,.,?,27µM
O=C(Nc1nc2c(s1)CCCC2)c1cccc(S(=O)(=O)N2CCCc3ccccc32)c1,3.2µM,.,13µM,?,.
OC1=C(O)c2nc3cc(F)ccc3nc21,.,39.8µM,.,/,21.2µM
Cc1ccc(C(C)C)c(OCc2ccc(-c3nnco3)cc2)c1,4µM,50µM,?,.,.
S=c1[nH]nc(-c2ccc(Br)cc2)n1Cc1ccccc1,2.2µM,.,5.6µM,?,12µM
CCc1nc2c(OCc3ccc(F)c(F)c3)cccn2c1N(C)C(=O)c1ccncc1,/,/,/,/,.
Nc1nc(=S)c2ncn(C3CCCC3)c2[nH]1,?,13µM,.,?,.
Cc1nn(Cc2n[nH]c(=S)n2Cc2ccccc2)c(C)c1Cl,5.6µM,.,20µM,.,.
C[C@H]1CN(CCO)CCN1c1ccccc1,/,/,/,.[13.5 µM],/
CN1CCN(c2ccc(-c3cccc(NC(=O)COc4ccc(Cl)cc4)c3)nn2)CC1,/,/,/,/,.
COc1ccc2oc(=O)c(C(=O)Nc3ccccc3C)cc2c1,0.891µM,?,?,/,.
COc1ccc(CCNC(=O)CCc2ccsc2)cc1OC,.,.,.,/,.
CCC(C)C(=O)Nc1nc2c(s1)C(=O)CC(C)(C)C2 (stereo not drawn),.,.,.,16µM,.
CC(=O)[C@H](CC(C)C)NC(=O)[C@@H](CC(C)C)NC(=O)[C@H](CC(C)C)NC(=O)OCc1ccccc1,?,.,.,.,/
SMILES,RORgamma inh,Sfp PPTase inh,Gal4-VP16 FLuc,ALDH1A1 block,PLK1 PBD block
Cc1ccccc1NC(=O)COC(=O)c1cc[n+]([O-])cc1,/,/,/,/,.
COc1ccc(-c2n[nH]c(=S)n2C2CCCCC2)cc1,3.16µM,.,7.08µM,?,.
COc1ccc(NC(=O)c2c(-c3ccccc3Cl)noc2C)c(OC)c1,.,.,.,.,.
O=C(CCNS(=O)(=O)c1cccc2nonc12)NCc1cccs1,.,.,.,20µM,.
Cc1ccc(CN2CCSCC2)c(C)c1,?,?,.,.,.
Fc1ccc(-c2cc3nc4c(c(N5CCOCC5)n3n2)CCCC4)cc1,3.16µM,.,.,.,.
Cc1ccc(N=N/C(=C\O)C(=O)c2ccncc2)cc1,.,.,.,4µM,.
NC(=O)CNc1n[nH]c(=S)[nH]c1=O,.,79.4µM,.,.,.

# Screening data from PubChem BioAssay.
